# Measurements published in the supplement of paper PMC8291772.
# ± gives the standard error. Whole data set: some 1,300 sequences, median “fluorescence a.u.” near 38, cut for the highest 2% near 280. What follows is part of a selection rich in the highest values, with near analogues and random picks from the rest.
# Biological target: terminal deoxynucleotidyl transferase (calf thymus) (UniProt P06526)
# Test: TdT poly-dT extension signal (Cy3 hybridisation fluorescence, uncapped minus capped) (fluorescence a.u.); higher = more efficient initiation of TdT extension
# Conditions: initiator chemistry: L-DNA (mirror-image), free 5'-OH (3'-tethered via HEG linker)
# Description: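 All mono- to pentamer D-DNA or L-DNA initiators were made by forward (3'->5') photolithographic in situ synthesis on glass on a hexaethylene glycol linker, leaving a free 5'-OH. Each was made in uncapped and DMTr-dT-capped versions, about 11 replicates each. Arrays were extended with calf thymus TdT (0.2 U/uL), 100 uM dTTP and 0.25 mM CoCl2 for 120 min at 37 C, hybridised with an rA18-Cy3 probe and scanned at 532 nm. The value is the mean uncapped minus the mean capped signal. IDs read 5'->3'. L-DNA is mirror-image; D-DNA 5'-OH initiators were below LOD (no extension).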
# Sequence of terminal deoxynucleotidyl transferase (calf thymus) (P06526 whole entry): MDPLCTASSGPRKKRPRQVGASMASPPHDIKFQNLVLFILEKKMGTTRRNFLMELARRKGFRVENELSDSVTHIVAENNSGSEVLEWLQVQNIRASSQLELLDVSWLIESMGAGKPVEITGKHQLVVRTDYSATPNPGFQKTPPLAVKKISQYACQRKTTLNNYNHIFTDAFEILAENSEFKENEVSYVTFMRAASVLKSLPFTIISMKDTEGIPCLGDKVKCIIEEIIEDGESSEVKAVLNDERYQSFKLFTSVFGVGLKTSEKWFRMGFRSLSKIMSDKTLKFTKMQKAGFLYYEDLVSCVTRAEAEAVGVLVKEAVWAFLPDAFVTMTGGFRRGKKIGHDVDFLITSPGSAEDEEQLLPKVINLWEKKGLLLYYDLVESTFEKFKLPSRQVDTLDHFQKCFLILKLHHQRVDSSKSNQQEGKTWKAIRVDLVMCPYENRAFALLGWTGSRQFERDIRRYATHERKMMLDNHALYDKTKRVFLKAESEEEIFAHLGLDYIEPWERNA
row,Sequence,TdT poly-dT extension signal
1,CTTT,127 ± 17
2,CTCAT,130 ± 12
3,TTTTG,293 ± 38
4,CGCGA,66.2 ± 6
5,TTCGT,330 ± 27
6,GTTAC,130 ± 11
7,GACCT,77.6 ± 11
8,GACTG,85.6 ± 6.6
9,CCTAA,98.7 ± 6
10,CTAAT,206 ± 15
11,TTTGG,350 ± 26
12,TTTAA,392 ± 18
13,CTTAA,181 ± 12
14,ATACG,188 ± 13
15,CTCTT,122 ± 10
16,ATTGG,180 ± 13
17,TATCC,138 ± 13
18,TTAGT,368 ± 28
19,CTAAA,224 ± 15
20,ACAAC,92.6 ± 6.6
21,CTATA,170 ± 13
22,TCCCG,199 ± 19
23,ATATG,192 ± 15
24,ATCAT,172 ± 14

row,Sequence,TdT poly-dT extension signal
1,TTTAC,344 ± 22
2,CTGGG,141 ± 8.5
3,TCTCA,199 ± 18
4,CGTTT,51.4 ± 5
5,ACAGT,65.8 ± 8.1
6,GAACC,55.9 ± 8.8
7,TAGGA,123 ± 9.3
8,TCTC,128 ± 17
9,ATCTG,143 ± 16
10,GTCTT,128 ± 8
11,GTCGG,178 ± 14
12,CTCCG,127 ± 11
13,TTCCG,388 ± 25
14,TTCG,284 ± 31
15,CGGTC,31.7 ± 5.1
16,TTGAA,339 ± 42
17,TCCG,221 ± 19
18,CTTCA,130 ± 11
19,TACGA,194 ± 14
20,CTACC,127 ± 19
21,GTTTT,125 ± 8.3
22,ATAGC,182 ± 14
23,GGGTG,69.1 ± 4.3
24,ATGGC,127 ± 8.4

row,Sequence,TdT poly-dT extension signal
1,CTCG,124 ± 17
2,ACCCA,77.1 ± 11
3,TTGAC,338 ± 26
4,GTGAG,160 ± 13
5,GTTTA,123 ± 9.7
6,AATTG,77.2 ± 7
7,ACGAA,76.9 ± 4.9
8,GACGG,117 ± 18
9,ATACA,204 ± 18
10,CTTGC,107 ± 7.2
11,TTCGA,367 ± 21
12,TAGCC,105 ± 7.2
13,TGCGC,154 ± 12
14,ATTAG,195 ± 19
15,CTACT,152 ± 15
16,TTCT,243 ± 31
17,CAGTG,49.3 ± 7.1
18,CATGG,80 ± 9.5
19,AACTT,58.3 ± 8.9
20,ATCAC,188 ± 16
21,CTAAC,201 ± 14
22,GAGGT,55.2 ± 5.3
23,TTCAC,371 ± 39
24,CTCGC,146 ± 15

row,Sequence,TdT poly-dT extension signal
1,GTAA,143 ± 13
2,TTGAT,314 ± 27
3,GTACT,137 ± 10
4,GAGTT,40.6 ± 5.8
5,ATAAT,246 ± 19
6,CTGGT,116 ± 6.9
7,AGCGC,57.8 ± 6.1
8,ACCCG,76.1 ± 6.5
9,TGTCA,114 ± 7.2
10,TTCTG,320 ± 24
11,TATCA,160 ± 12
12,GTAAC,191 ± 15
13,GTACA,152 ± 8.5
14,CCGGG,82.9 ± 7.7
15,TTTCA,281 ± 27
16,CTATC,168 ± 13
17,ATATT,201 ± 13
18,TTTA,271 ± 29
19,TTATA,384 ± 22
20,TTAAA,563 ± 39
21,TTAC,275 ± 24
22,ATCAA,236 ± 13
23,TTATG,340 ± 26
24,TTCGC,323 ± 18

row,Sequence,TdT poly-dT extension signal
1,TCCCC,175 ± 17
2,CTTCG,133 ± 16
3,TTAAC,377 ± 27
4,GGTTA,50.7 ± 4.8
5,AGTA,44.2 ± 4.4
6,GTGGG,172 ± 9.4
7,TTAGG,444 ± 29
8,GTATT,158 ± 10
9,GTGTT,100 ± 8.2
10,AATA,106 ± 9.7
11,GTCCA,122 ± 10
12,AGTGA,57.2 ± 5.7
13,TTTG,264 ± 15
14,GCTGA,75.3 ± 5.4
15,TTCC,293 ± 17
16,CTCAA,147 ± 10
17,GTTAA,194 ± 15
18,GTTGT,139 ± 8.7
19,ACTTT,70.7 ± 5.3
20,TTCAA,388 ± 29
21,TTACA,344 ± 20
22,TTTAT,331 ± 24
23,ATGAA,175 ± 12
24,ATCCC,147 ± 16

row,Sequence,TdT poly-dT extension signal
1,TTAAT,491 ± 32
2,TTTAG,345 ± 24
3,TTTTC,242 ± 27
4,ATCGT,189 ± 13
5,TCGAA,187 ± 8.6
6,GCCTG,90.6 ± 8.8
7,TTTT,223 ± 25
8,CCAC,93 ± 7.6
9,ACCA,87.8 ± 9.2
10,GTTGG,144 ± 11
11,TTCAG,356 ± 32
12,TACA,178 ± 8
13,TCGAT,152 ± 12
14,ACCG,78.2 ± 8
15,TTAG,308 ± 27
16,TTGGA,284 ± 17
17,ATGCC,109 ± 15
18,TTTTA,302 ± 24
19,ATAAA,276 ± 19
20,AGCAA,61.2 ± 5.3
21,ATCCA,153 ± 10
22,GAGTG,61 ± 6.3
23,CTCGG,158 ± 9.7
24,TTACT,396 ± 14

row,Sequence,TdT poly-dT extension signal
1,TTTGA,320 ± 26
2,ACGCG,70.6 ± 6.6
3,CCAAG,120 ± 9.5
4,TTTGT,311 ± 21
5,TTCCC,358 ± 31
6,CTAGC,134 ± 8.7
7,TTCTT,311 ± 24
8,CTAGG,182 ± 8.8
9,ATTAT,152 ± 14
10,TTATC,325 ± 29
11,GTACG,158 ± 12
12,GTAAA,239 ± 15
13,GCCGC,93.5 ± 6.3
14,TTGT,258 ± 19
15,TAAAT,192 ± 18
16,CAGAG,71.3 ± 6.3
17,TGCGA,157 ± 7.9
18,TTAT,340 ± 30
19,GACGC,93 ± 9.5
20,TTAAG,495 ± 38
21,TGCC,126 ± 14
22,TTACG,380 ± 28
23,CTAA,170 ± 12
24,CTAGT,157 ± 12

row,Sequence,TdT poly-dT extension signal
1,ATGCT,116 ± 7.5
2,ATAAG,229 ± 14
3,CTGAG,130 ± 11
4,CTTTG,141 ± 13
5,ATATC,192 ± 14
6,GGGCG,83.8 ± 6.6
7,CACCG,74.4 ± 8.1
8,GTCCG,147 ± 12
9,TTGG,274 ± 21
10,TTAGA,396 ± 35
11,AAAGC,67 ± 7.7
12,GTAGA,191 ± 19
13,TCTGA,172 ± 12
14,CTAGA,170 ± 11
15,GTAGG,181 ± 10
16,GATGC,82.1 ± 9.4
17,TTACC,393 ± 30
18,CTTAT,106 ± 7.6
19,GTCGC,137 ± 12
20,TTCTA,312 ± 31
21,TTCCT,286 ± 28
22,ATATA,192 ± 12
23,TTTGC,271 ± 19
24,CTAAG,215 ± 13

row,Sequence,TdT poly-dT extension signal
1,AAAAG,101 ± 8.9
2,AGTGT,44.6 ± 5.9
3,TCTCC,117 ± 8.4
4,TATAT,197 ± 14
5,ACGTC,47.1 ± 4.9
6,TTGAG,317 ± 33
7,TGCAC,141 ± 11
8,ACCAT,97.4 ± 8.9
9,TACTG,153 ± 14
10,TTATT,381 ± 16
11,CTCGT,115 ± 9
12,CCTGG,79.5 ± 7.8
13,CTCAG,173 ± 11
14,GTGAA,142 ± 17
15,TTCA,275 ± 22
16,TAAG,161 ± 15
17,TGTA,126 ± 10
18,TATC,171 ± 12
19,GTGAT,121 ± 12
20,CTATG,161 ± 12
21,CGACA,68.1 ± 4.9
22,GTCAC,153 ± 10
23,ATTGT,167 ± 9.2
24,GCGGC,73.3 ± 6.8

row,Sequence,TdT poly-dT extension signal
1,GGCGC,77.7 ± 6.3
2,GTAT,140 ± 12
3,GTCCT,117 ± 9.6
4,TTGGG,335 ± 18
5,ACTGG,71.1 ± 8.8
6,CGAGC,65 ± 6.4
7,TTAA,347 ± 25
8,CCTA,84.4 ± 13
9,GTAGT,130 ± 11
10,AACGG,77.3 ± 5.7
11,CTCGA,135 ± 12
12,CTTTA,106 ± 9.8
13,TTTTT,282 ± 18
14,GTACC,143 ± 13
15,GTAG,159 ± 11
16,TTCCA,299 ± 18
17,TCTCT,347 ± 200
18,CCGGA,78.7 ± 10
19,GTCA,95.9 ± 6.2
20,ATGAT,150 ± 9.9
21,GCACG,87 ± 5.5
22,CCACT,90 ± 7.8
23,GGAAG,82.2 ± 8.3
24,ATAGG,198 ± 12

row,Sequence,TdT poly-dT extension signal
1,CTCTA,130 ± 12
2,TTAGC,308 ± 15
3,TTTC,280 ± 19
4,GTCTG,128 ± 7.3
5,TCATT,134 ± 15
6,GTCAG,161 ± 18
7,TTTCC,270 ± 21
8,GTGAC,144 ± 9
9,CTTAC,153 ± 14
10,ATCGA,206 ± 17
11,TTCAT,372 ± 18
12,TTTCG,286 ± 22
13,CTCCT,111 ± 9.1
14,TGAGC,147 ± 8.6
15,TTCGG,347 ± 20
16,AATG,74.3 ± 5.6
17,TAAAC,191 ± 19
18,TTGA,270 ± 19
19,ACTCA,79.4 ± 8.6
20,GGATC,67.1 ± 5.8
